Screens: PubChem, The Scripps Research Institute Molecular Screening Center
Fam108B inh: counter-screen for RBBP9 inhibitors: inhibitors of mouse Fam108B | AID 1947 | inhibition, % at 9.51 µM | 0.33% of 300,000 active | recombinant Fam108B, FP-Rh probe fluorescence polarization;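 active means inhibition above the screen mean inhibition plus 3 SD, computed separately per campaign, cut at about 18% in these data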;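 further: inhibitors lower polarization as less probe binds the enzyme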
PAD4 FP inh: blocks human protein arginine deiminase 4; inhibition, % at 6.36 µM; 0.41% of 330,000 active; recombinant PAD4, RCA probe fluorescence polarization;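 active means percent inhibition above a cutoff equal to the mean of all tested compounds plus 3 SD, cut at about 15% in these data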
LYPLA1 inh: blocks human lysophospholipase 1, a PME1 counter-screen; O75608; recombinant LYPLA1, FP-Rh probe fluorescence polarization; inhibition, % at 5.9 µM; 0.16% of 320,000 active;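 active means inhibition above the mean of all tested compounds plus 3 SD, set per campaign, cut at about 14% in these data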;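 further: inhibitors block serine hydrolase probe labeling of LYPLA1 so polarization falls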
Target sequence (O75608 whole entry, looked up): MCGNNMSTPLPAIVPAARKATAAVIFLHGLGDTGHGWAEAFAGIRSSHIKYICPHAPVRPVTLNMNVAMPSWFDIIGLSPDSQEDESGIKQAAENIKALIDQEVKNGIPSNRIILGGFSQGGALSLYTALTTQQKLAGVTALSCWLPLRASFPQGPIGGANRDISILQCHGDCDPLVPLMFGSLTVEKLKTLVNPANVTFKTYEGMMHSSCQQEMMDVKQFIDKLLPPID
GSTO1 inh: counter-screen for RBBP9 inhibitors: inhibitors of human GSTO1. P78417. recombinant GSTO1, activity-based probe fluorescence polarization. inhibition, % at 5.96 µM. 1.1% of 300,000 active;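 active means inhibition above the campaign mean inhibition plus 3 SD, cut at about 35% in these data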
LYPLA2 counter: counter-screen for PME1 inhibitors: inhibitors of human LYPLA2. recombinant LYPLA2, FP-Rh probe fluorescence polarization. AID 2177. O95372. inhibition, % at 5.9 µM. 0.38% of 320,000 active;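 active means inhibition above the screen-wide mean plus 3 SD, limit set per campaign, cut at about 26% in these data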
Target sequence (O95372 whole entry, looked up): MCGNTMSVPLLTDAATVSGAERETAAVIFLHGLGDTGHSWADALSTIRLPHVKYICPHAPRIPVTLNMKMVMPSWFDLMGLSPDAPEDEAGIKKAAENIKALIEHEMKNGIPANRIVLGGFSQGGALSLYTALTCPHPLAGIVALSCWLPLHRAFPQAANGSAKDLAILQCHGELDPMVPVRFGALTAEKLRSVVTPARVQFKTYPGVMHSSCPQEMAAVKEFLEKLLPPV
PME-1 primary: PME-1 (human) inhibition | Q9Y570 | recombinant PME-1, FP-Rh probe fluorescence polarization | inhibition, % at 5.9 µM | 0.53% of 320,000 active | AID 2130;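 active means inhibition above the campaign mean of all compounds plus 3 SD, cut at about 26% in these data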;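 further: competitive labeling of PME-1 active site by serine hydrolase directed probe; inhibitors block probe labeling so polarization falls and inhibition rises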
A number is an active result; 0 = inactive; - = no result shown. Hits are enriched below; roughly 1.7% of the tested compounds scored in any of these assays.

SMILES | Fam108B inh | PAD4 FP inh | LYPLA1 inh | GSTO1 inh | LYPLA2 counter | PME-1 primary
CC1(C)Oc2ccc(C(=O)NN)cc2NC1=O | 0 | 0 | 0 | 0 | 0 | 0
COC(=O)NC(NS(=O)(=O)c1ccccc1)(C(=O)OC)C(F)(F)F (centres undefined) | 0 | 0 | 0 | 36.1 | 0 | 0
CCN1C/C(=C/c2ccc(OC)c(O)c2)C(=O)/C(=C/c2ccc(OC)c(O)c2)C1 | 0 | 0 | 0 | 0 | 0 | 0
O=[N+]([O-])c1ccc(/C=N/n2c(CO)nc3ccccc32)s1 | 0 | 0 | 0 | 37.0 | 0 | 0
O=C(Cc1ccccc1[N+](=O)[O-])OCc1cccc([N+](=O)[O-])c1 | 0 | 0 | 0 | 0 | 0 | 0
N#CCC(=O)c1ccccc1Oc1ccc(Cl)cc1 | 0 | 0 | 0 | 0 | 0 | 41
Cc1cc([N+](=O)[O-])cc2c1NC(=O)C2(O)N1CCCC(C)C1 (centres undefined) | 0 | 0 | 0 | 37.0 | 0 | 0
Cc1ccc(N(CCC(=O)O)S(=O)(=O)c2ccc(C)cc2)cc1 | 0 | 0 | 0 | 0 | 0 | 0
CC(=O)N(Cc1c(C)nn(-c2ccccc2)c1Cl)c1ccc(Cl)cc1 | 0 | 0 | 0 | 0 | 0 | 0
O=C(CN1CCCc2ccccc21)Nc1cc(S(=O)(=O)N2CCCC2)ccc1Cl | - | 0 | 0 | - | 0 | 72.9
O=C(O)CCN1C(=O)/C(=C\c2cccc(OCC(=O)Nc3ccc(Cl)cc3)c2)SC1=S | 0 | 0 | 0 | 0 | 0 | 0
COc1ccc(N=CC2=C(Nc3ccc(OC)cc3)c3c(C)nn(-c4ccccn4)c3CC2)cc1 | 47 | 81 | 50 | 84 | 49 | 57
CCOc1c2ccc(C(=O)NCc3ccc(C)cc3)cc2nn1CC | 0 | 0 | 0 | 0 | 0 | 0
Cc1ccc(-c2csc(NC(=O)CSc3nnc4c(n3)[nH]c3ccccc34)n2)cc1 | 0 | 0 | 0 | 0 | 0 | 0
Cc1ccc(NC(=O)COc2cccc(/C=C3\SC(=S)N(CCC(=O)O)C3=O)c2)cc1Cl | 0 | 0 | 0 | 0 | 0 | 32.5
O=C(Nc1ccc(N2CCOCC2)cc1)c1ccc2nc(-c3ccco3)c(-c3ccco3)nc2c1 | 0 | 0 | 0 | 0 | 0 | 0
COc1ccccc1C(=O)Nc1ccccc1SC(=O)c1ccccc1OC | 0 | 79.7 | 0 | 0 | 0 | 0
O=[N+]([O-])c1cc(CN2CCCC2)c2cccnc2c1O | 0 | 0 | 0 | 46.7 | 0 | 0
O=c1[nH][nH]c2cc(=O)n(-c3cccc(C(F)(F)F)c3)nc12 | 0 | 0 | 0 | 0 | 0 | 37.4
COC(=O)c1ccc(CC(=O)c2ccc(O)cc2O)o1 | 0 | 0 | 0 | 0 | 0 | 0
COc1ccccc1C(=O)NC(CCSC)C(=O)NNC(=O)c1ccccc1O (centres undefined) | - | 0 | 0 | - | 0 | 0
Cc1cccc(NC(=O)CN2C(=O)S/C(=C\c3ccc(O)c([N+](=O)[O-])c3)C2=O)c1 | 0 | 0 | 0 | 0 | 81.2 | 33.5
CC(C)CCn1c(Sc2nc3ccccc3o2)nc2c1c(=O)[nH]c(=O)n2C | 0 | 0 | 0 | 0 | 0 | 0
Cc1ccc(C)c(NC(=O)COC(=O)c2cccc3c2C(=O)c2ccccc2C3=O)c1 | 0 | 0 | 0 | 0 | 0 | 89
CCN(CC)c1cccc(OCC(=O)N(C)CCC#N)c1 | 0 | 45 | 0 | 0 | 0 | 0
SMILES | Fam108B inh | PAD4 FP inh | LYPLA1 inh | GSTO1 inh | LYPLA2 counter | PME-1 primary
COc1ccc(C2(C)NC(=O)N(CC(=O)Nc3ccc(Br)c(C)c3)C2=O)cc1OC (centres undefined) | 0 | 0 | 0 | 0 | 0 | 0
NC(=S)N/N=C1/CCSc2ccc3ccccc3c21 | 0 | 0 | 0 | 0 | 0 | 0
CCOC(=O)c1c2c3c(cccc3n(C)c1=O)C(=O)c1ccccc1-2 | 0 | 0 | 0 | 0 | 0 | 28
COc1ccc(C(=O)N/N=C/c2ccc(OC)c(COc3ccc(F)cc3)c2)cc1 | 0 | 0 | 0 | 0 | 0 | 0
Nc1n[nH]c(C2CC2)c1N=Nc1ccc(Cl)c(Cl)c1 | 0 | 0 | 0 | 0 | 0 | 31
O=C(O)c1cccc(Cn2c(Cl)c(/C=N/NC(=O)c3ccccc3Cl)sc2=O)c1 | 0 | 0 | 0 | 0 | 0 | 0
CCN(CC)S(=O)(=O)c1ccc(Cl)c(NC(=O)COC(=O)c2ccc(O)cc2)c1 | 0 | 0 | 0 | 0 | 0 | 29
COc1cccc(/C=N/NC(=O)c2oc3nc(-c4ccccc4)cc(-c4ccco4)c3c2N)c1 | 0 | 0 | 0 | 0 | 0 | 0
Cc1cccc(NC(=O)CCC(=O)OCC(=O)c2ccc(Oc3ccc([N+](=O)[O-])cc3)cc2)c1 | 0 | 0 | 0 | 0 | 31.2 | 0
O=[N+]([O-])c1cccc2c(S(=O)(=O)N3CCOCC3)cccc12 | 0 | 0 | 0 | 0 | 0 | 0
